Bioassay records from PubChem BioAssay.
An excerpt weighted towards active compounds, which were near 7.3% of everything screened.
ELG1 genotox: inducers of genotoxicity in HEK293T ELG1-luciferase cells; HEK293T ELG1-luciferase reporter, luminescence, 16 h; Potency, µM (doses to about 46 µM), for inactives: at the highest dose activity change, positive = activation, most hits filed as activators; hit rate 1.3% among 330,000; AID 504466; further: % of control where 0% means no effect; nearly all actives have a fitted effect of over 60% in size
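Reporter readout depends on ELG1 protein level, which increases with genetic stress. After 16 hr compound exposure at 37 °C, luciferase activity was quantified using ONE-Glo.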
Rab9 prom act: activates the Rab9 promoter; Potency, µM (doses to about 9.22 µM), for inactives: top-dose activation, negative = inhibition, usual class: activators; Huh7 Rab9 promoter-luciferase reporter, luminescence, 24 h; hit rate 2.8% among 320,000; further: % of control where 0% means no effect; nearly all actives have a fitted effect of over 60% in size
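Luminescence from Amplite-detected luciferase (10 minutes, ambient) reports Rab9 promoter activation. Before that, stable Rab9-luciferase Huh7 cells (1500/well, reduced-serum OP-MEM I plus 10% FBS) were exposed to compound for 24 hours at 37C.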
NPC1 promoter act: activates the NPC1 promoter; Potency, µM (top dose mostly 9.22 µM), for the others: top-dose activation, hits mostly activators; hit rate 2.4% among 320,000; Huh7 NPC1 promoter luciferase reporter, 24 h; further: % of control where 0% means no effect; nearly all actives have a fitted effect of over 60% in size
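Luminescence from an NPC1 promoter-driven luciferase reporter in stably transfected Huh7 cells was measured after 24 h compound treatment at 37 °C, followed by 10 min ambient incubation with luciferase detection reagent.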
Luc counter: Kinase-Glo luciferase inhibition (counter-screen); Q27757; Kinase-Glo luciferase, ATP luminescence, 8 min; hit rate 0.28% among 200,000; Potency, µM (top dose mostly 38.3 µM), for the others: top-dose activity change, negative = inhibition, actives largely listed as inhibitors; further: on the % scale 0 is the no-effect control and ±100 the full control effect; nearly all actives have a fitted effect of over 60% in size
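Recombinant Kinase-Glo luciferase, 10 uM ATP (linear range), luciferin; imidazole pH 7.2 / KCl / MgCl2 / Tween / BSA buffer; 8 min RT; luminescence.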
SMN2 splice enh: enhancers of SMN2 splice variant expression. HEK293 SMN2-luciferase splicing reporter, luminescence, 30-36 h. Potency, µM (doses to about 46.1 µM), for the others: at the highest dose activity change, positive = activation, most hits filed as activators. hit rate 2.8% among 210,000. AID 1458; further: % of control where 0% means no effect; nearly all actives have a fitted effect of over 55% in size
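qHTS luciferase splicing reporter: luminescence rises when SMN2 exon 7 is included in transfected HEK293 cells. Compound exposure lasted 30-36 h at 37C, with 4.5 mM final sodium butyrate as control, followed by a ONE-Glo read.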
FLuc counter: inhibits or activates purified firefly luciferase, miR-21 counter-screen; P08659; purified FLuc, Km substrates, luminescence inhibition; Potency, µM (highest dose often 57.5 µM), for the others: top-dose activity change, negative = inhibition, usual class: inhibitors; hit rate 6.9% among 360,000;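 further: plate controls were vehicle for no effect and reference inhibitor for full effect; nearly all actives have a fitted effect of over 55% in size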
Target sequence (P08659 whole entry, looked up): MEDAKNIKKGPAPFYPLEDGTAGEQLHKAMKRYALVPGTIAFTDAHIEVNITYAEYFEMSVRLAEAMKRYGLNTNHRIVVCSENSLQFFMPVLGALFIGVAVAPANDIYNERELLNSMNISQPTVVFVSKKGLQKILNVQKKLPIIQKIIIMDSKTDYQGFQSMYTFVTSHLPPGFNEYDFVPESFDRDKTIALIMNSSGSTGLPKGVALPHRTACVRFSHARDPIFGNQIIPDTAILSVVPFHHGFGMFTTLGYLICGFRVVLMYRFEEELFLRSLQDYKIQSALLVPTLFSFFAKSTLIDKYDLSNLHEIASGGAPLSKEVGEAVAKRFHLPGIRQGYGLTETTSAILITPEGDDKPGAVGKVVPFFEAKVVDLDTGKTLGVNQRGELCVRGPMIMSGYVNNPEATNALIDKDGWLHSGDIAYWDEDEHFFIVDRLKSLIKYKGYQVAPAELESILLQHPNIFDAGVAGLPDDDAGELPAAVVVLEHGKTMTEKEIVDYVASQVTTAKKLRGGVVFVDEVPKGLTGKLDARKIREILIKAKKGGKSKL
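Purified P. pyralis luciferase (10nM final) with 10uM D-luciferin and 10uM ATP (Km levels) in 50mM Tris acetate pH 7.5, 10mM Mg acetate, 0.01% Tween-20, 0.05% BSA; qHTS 6-point titration, ~60 µM downward; luminescence read.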
Active calls of the source: *; u = inconclusive; x = not tested or not shown; [ ] = remark or other dose. The call rests on the fitted dose curve; in most records, active means well fitted curve in the direction sought with a large enough effect; inconclusive means small, poorly fitted or top-dose-only effect, or another doubt; inactive means no such curve, though single readings can be large; an effect the other way counts as inactive or inconclusive. Potency means the concentration at half of the fitted maximal effect.

SMILES | ELG1 genotox | Rab9 prom act | NPC1 promoter act | Luc counter | SMN2 splice enh | FLuc counter
Cc1cc(O)c(C(=O)/C=C/c2cccc([N+](=O)[O-])c2)c(=O)o1 | 1% | -16% | -13% | x | x | 21µM*
Oc1ccc(-c2nnc(SCc3ccccc3)o2)cc1 | u | 9% | u | x | x | 27µM*
Cc1ccc2c(=O)c(C(=O)c3ccccc3)cn(CC(=O)NCc3ccccc3)c2n1 | x | x | x | x | x | -2%
CC(C)N(Cc1ccccc1)S(=O)(=O)c1ccc(F)cc1 | -13% | -3% | -2% | x | x | -1%
Cc1ccc(C(=O)COC(=O)c2cnccn2)cc1[N+](=O)[O-] | 1% | -4% | 2% | 2% | 7% | 6%
Cc1ccc(-c2nn3c(C)nnc3c3ccccc23)cc1S(=O)(=O)NC(C)c1ccccc1 (stereo not drawn) | 0% | -1% | -6% | -1% | -3% | 2%
O=C(/C=C/c1cccc2ccccc12)N1CCOCC1 | u | u | u | x | x | 15µM*
Cc1ccc(Nc2nc3ccccc3s2)cc1 | 7.3µM* | 0.71µM* | 1µM* | -7% | 2.8µM* | 0.85µM*
CCCn1c(C)cc(C(=O)CN2C(=O)c3cccc(N)c3C2=O)c1C | u | 3.2µM* | 2.8µM* | -4% | u | 2.7µM*
FC(F)(F)c1cccc(NC(=S)N2CCCCCC2)c1 | -2% | -3% | 1% | -1% | 16% | -7%
Cc1cc(C(=O)CN2C(=O)CCC2=O)c(C)n1Cc1ccccc1 | u | 1% | -6% | 12% | -43% | u
COc1ccc(OC)c(C(=O)COC(=O)c2cccnc2SC)c1 | 0% | -8% | -9% | x | x | -3%
Cc1nc2ccccc2c2oc(C(=O)NCCN3CCCCC3C)cc12 (stereo not drawn) | 8% | 0% | -1% | -1% | 5% | 5%
COc1ccc(C(=O)/C=C/c2ccc(OC)c(O)c2)c(F)c1 | 16% | -8% | 5% | -1% | -16% | 11µM*
c1c(CC2CCCC2)nnn1C[C@H]1CC[C@@H]([C@@H]2CC[C@H](Cn3cc(CC4CCCC4)nn3)O2)O1 | 0% | -2% | 3% | x | x | 6%
O=C(CNC(=O)c1ccco1)Nc1ccc(N2CCCCCC2)cc1 | u | 28% | 29% | x | x | 17µM*
COc1ccc(NC(=O)c2cc(C(C)C)on2)cc1OC | u | 22% | 29% | -2% | 6% | u
C=CCc1cccc(/C=N/NC(=O)c2ccccc2OC)c1O | u | -3% | 24% | 3% | -102% | 13µM*
CCn1c(=O)c2ccccc2n(Cc2ccc([N+](=O)[O-])cc2)c1=O | 0% | 0% | 0% | x | x | 1%
Nc1ccc(C(=O)Oc2ccc([N+](=O)[O-])cc2)cc1 | u | 14% | 5% | x | x | 3.4µM*
O=C(NNc1nc2ccccc2o1)c1ccccc1 | 16% | 0.79µM* | u | x | x | 2.7µM*
O=c1c2cc([N+](=O)[O-])ccc2nc2n1CCCC2 | -3% | -2% | 0% | x | x | -2%
COc1ccccc1Nc1ncnc2c1cnn2-c1cccc(C)c1 | 1% | 9% | 30% | 0% | 12% | 13µM*
Cc1nn(Cc2ccc(Cl)cc2)c2sc(C(=O)OCC(N)=O)cc12 | 8% | 6% | 1% | -3% | 6% | 6%
Cc1ccc2c(c1)N(CCCC(=O)Nc1cccc(C(F)(F)F)c1)C(=O)CO2 | -7% | 3% | 5% | x | -8% | -1%
SMILES | ELG1 genotox | Rab9 prom act | NPC1 promoter act | Luc counter | SMN2 splice enh | FLuc counter
Cc1csc(C(C#N)C(=O)c2cc3ccccc3o2)n1 (stereo not drawn) | u | 2.8µM* | 2.8µM* | -18% | 11µM* | 1.3µM*
CCc1ccccc1NC1c2ccccc2C(=O)N1c1cc(C)ccn1 (stereo not drawn) | -1% | -2% | -7% | 2% | 4% | 3%
CC1(C)CC(=O)CC2(C1)NCC(c1ccccc1)c1c2[nH]c2ccccc12 (stereo not drawn) | -12% | 0% | 0% | 1% | -21% | -7%
COc1cc2ccccc2cc1C(=O)Nc1ccc2oc(=O)ccc2c1 | 6% | 0% | -1% | x | x | -4%
CCOC(=O)c1scc(-c2ccccc2)c1S(=O)(=O)Nc1cc(Cl)c(OC)cc1OC | x | x | x | x | x | -13%
CCOC(=O)c1ccc(NC(=O)c2cc(S(=O)(=O)N3CCOCC3)cn2C)cc1 | 1% | -3% | 4% | x | x | -15%
COCC(C)NC(=O)CCS(=O)(=O)c1nc(-c2ccc(OC)cc2)cc(C(F)(F)F)n1 (stereo not drawn) | u | -8% | 11% | -4% | u | 3%
N#Cc1c(NC(=O)c2cnn3cccnc23)sc2c1CCCC2 | u | u | u | -7% | 19% | u
COc1cc(/C=N\n2cnnc2)ccc1OCC(=O)Nc1ccc(C)cc1 | 1% | 3% | -3% | -3% | -13% | 4%
CCc1ccc(C(=O)NNC(=O)OC)cc1 | u | -2% | -1% | -1% | x | 0%
Cc1cccc2cc3ccc4ccccc4c3cc12 | x | x | x | -5%[7.66 µM] | -5%[9.22 µM] | x
Cc1csc(NC(=O)C2CCCCN2S(=O)(=O)c2ccccc2)n1 (stereo not drawn) | -3% | -2% | 0% | 4% | -7% | 0%
CCn1c(SCC(=O)Nc2cc(C)on2)nc2sc(C)c(C)c2c1=O | 1% | -3% | 3% | 2% | 5% | 0%
C/C(=N/OC(=O)c1cccc(Cl)c1)c1nccs1 | -3% | 1% | 4% | -13% | -4% | 2.1µM*
COc1ccc(C2=NN(c3ccc(C(=O)O)cc3)C(c3ccc(OC)c(OC)c3)C2)cc1 (stereo not drawn) | 23µM* | 10% | 16% | x | x | u
N#C/C(=C\c1cccc(Cl)c1)C(=O)c1ccccc1 | 6% | 1% | -2% | x | x | u
COc1ccc(CNC(=O)CCn2nc(C)c3c(C)n(-c4ccccc4)nc3c2=O)cc1OC | x | x | x | x | x | 4%
C(=N\Nc1nc(N2CCOCC2)nc(N2CCOCC2)n1)/c1ccco1 | -3% | 0% | -6% | -1% | -12% | 4%
Cc1ccc([N+](=O)[O-])cc1N=Cc1ccc(Br)s1 | 9% | -1% | u | 2% | u | 13µM*
CCn1c(SCC(=O)O)nnc1-c1cc2c(C)nn(-c3ccccc3)c2s1 | 1% | 0% | 2% | -1% | -6% | 9.5µM*
O=c1oc2cc(O)ccc2cc1-c1ccc2c(c1)OCCO2 | x | x | x | -3% | 18µM* | x
O=C(CSc1nnc(CNC(=O)c2cccs2)o1)NCc1ccc(F)cc1 | 2% | 0% | 6% | -1% | 11% | -1%
COc1ccc2[nH]cc(/C=C/C(=O)c3ccccc3)c2c1 | u | 1.6µM* | 3.2µM* | x | x | 3.4µM*
